From PubChem
Compounds with a hit are over-represented: about 3.5% of the library has one in this group of screens.
MITF primary = blocks human microphthalmia-associated transcription factor. AlphaScreen MITF homodimerization, bead proximity signal. O75030. inhibition, % at 2.6 µM. 650,000 tested, 0.91% active. AID 1259374; in the data active means inhibition above about 50%;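 further: 0% = vehicle wells with protein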
FBW7 activator = human FBW7 E3 ligase activation, primary screen; Q969H0; AlphaScreen FBW7–phospho-cyclin E peptide binding, activator screen; normalized activity (activation), % at 26.1 µM; 650,000 tested, 0.13% active; AID 1259310; in the data active means normalized activity above about 1.9%;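 further: purified mutant Fbw7 with reduced substrate affinity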
TEAD-YAP inh = TEAD-YAP interaction inhibition. HEK-TIYL cells, TEAD-Gal4/YAP UAS-luciferase luminescence. inhibition, % at 9.12 µM. 640,000 tested, 1.4% active. AID 1259422; in the data active means inhibition above about 32%;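 further: 0% = median of test compound wells and 100% = reference inhibitor wells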
GPR151 activ = human GPR151 activation; PathHunter beta-arrestin GPR151 cells, luminescence; activation, % at 11.2 µM; AID 1508602; 650,000 tested, 1% active; in the data active means activation above about 4.9%;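 further: 0% = median of compound wells and 100% = cells with positive control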
Target sequence (Q8TDV0 whole entry, looked up): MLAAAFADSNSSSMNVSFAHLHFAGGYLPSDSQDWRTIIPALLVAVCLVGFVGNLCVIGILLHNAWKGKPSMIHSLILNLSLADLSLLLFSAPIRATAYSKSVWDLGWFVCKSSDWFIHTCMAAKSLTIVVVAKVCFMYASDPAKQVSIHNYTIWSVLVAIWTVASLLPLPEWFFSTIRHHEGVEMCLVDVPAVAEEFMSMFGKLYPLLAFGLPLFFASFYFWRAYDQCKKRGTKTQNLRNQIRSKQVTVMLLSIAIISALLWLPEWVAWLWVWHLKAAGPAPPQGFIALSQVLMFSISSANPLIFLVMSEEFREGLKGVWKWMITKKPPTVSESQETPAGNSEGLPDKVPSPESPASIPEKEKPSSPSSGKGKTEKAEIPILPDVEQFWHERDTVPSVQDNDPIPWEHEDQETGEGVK
An asterisk follows results filed as active.

SMILES	MITF primary	FBW7 activator	TEAD-YAP inh	GPR151 activ
CC1(C)S[C@@H]2[C@H](NC(=O)[C@H](C(=O)O)c3cccs3)C(=O)N2[C@H]1C(=O)O	-17	0	-3	1
CC(=O)Nc1cccc(-c2cnc3c(NCc4ccco4)nccn23)c1	12	2.3*	47*	2
Cc1ccc(N2C(=O)/C(=C/c3ccc(N(C)C)cc3)N=C2c2ccccc2F)c(C)c1	-10	0	68*	2
OCC1CCCN1c1nc(Nc2ccccc2)c2ncn(-c3ccsc3)c2n1 (configuration not stated)	3	0	36*	-1
CCCCC(=O)NC(c1ccccc1Cl)c1ccc2cccnc2c1O (configuration not stated)	31	-2	87*	-2
Cc1ccc(NC(=O)c2ccc(Cl)cc2[N+](=O)[O-])c([N+](=O)[O-])c1	7	0	4	3
Cc1cccc(NC(=O)C2CCN(c3ccc(-c4cccs4)nn3)CC2)n1	19	0	55*	-10
CCOC(=O)c1c(NC(=O)CNCc2ccccc2)sc2c1CCN(C(=O)OCC)C2	11	0	2	0
Cc1ccc(Nc2ncnc3c2cnn3C)cc1F	13	0	-10	0
COc1ccc(OC)c(/C=C2\N=C(c3ccccc3F)OC2=O)c1	-7	0	-4	0
Oc1ccc(/C=N/NC(=S)NCCN2CCOCC2)c(O)c1	94*	-1	-6	2
CNC(=O)c1ccccc1Nc1cc(NC(=O)Cc2ccsc2)ncc1C(F)(F)F	-9	0	77*	0
C=CCn1c(C)cc(C(=O)CSc2nc3ccccc3[nH]2)c1C	15	0	53*	0
Cc1ccnc(NC(=O)COc2ccc(Cl)c(C)c2)c1	5	0	-31	-1
C=CCc1ccccc1OCC(=O)N/N=C/c1ccccc1	-6	0	51*	0
c1ccc2c(c1)CCN(c1nc3cc4c(cc3s1)OCCO4)C2	4	0	89*	-5
Nc1cccc(F)c1Nc1ccc2c(cnn2-c2cccc(C(=O)NCCN3CCOCC3)c2)c1	-14	0	79*	0
Oc1ccc(CCNc2nc(NCc3cccnc3)nc3c2ncn3-c2ccccc2)cc1	10	0	54*	-2
COc1ccc(NC(=O)c2cc([N+](=O)[O-])ccc2O)cc1	-7	1	86*	-10
O=C(Nc1ccc(Cl)cc1Cl)c1c(O)c2cccc3c2n(c1=O)CCC3	8	0	11	2
Cc1ccc(C2=Nn3c(nnc3-c3ccccc3)SC2)cc1	-3	0	60*	-1
Cc1ccc(Nc2nc(-c3cccnc3)cs2)c(C)c1	12	0	49*	-4
COc1ccc(-c2cc(C(=O)N/N=C/c3c(C)[nH]c4ccccc34)[nH]n2)cc1OC	9	0	45*	1
CSc1ccccc1NC/C=C/c1ccc([N+](=O)[O-])o1	8	0	7	2
O=C(Nc1cccc(-c2nc3ccccc3s2)c1)c1ccccc1[N+](=O)[O-]	-3	0	-33	1
SMILES	MITF primary	FBW7 activator	TEAD-YAP inh	GPR151 activ
O=C(COc1ccc(CO)cc1Cl)Nc1ccccc1	10	1	49*	-3
COc1ccc(C(=O)NC(=S)N2CCSCC2)cc1	9	0	-5	0
CC(=O)Oc1ccc2cc(NC(=O)c3cccc(C)c3)c(=O)oc2c1	4	0	38*	-3
O=C(Nc1cc(Cl)ccc1Cl)c1cc(Br)cc(Br)c1O	-15	0	34*	0
CC(=O)NC(c1ccco1)c1ccc2cccnc2c1O (configuration not stated)	77*	-2	44*	0
O=C(NCCOc1ccccc1)c1ccc2ccccc2n1	-14	0	53*	-1
O=C(OCCN1C(=O)c2cccc3c(N4CCOCC4)ccc(c23)C1=O)c1cccs1	-22	0	5	-1
COc1cc(C2C(C#N)=C(N)Oc3n[nH]c(C(C)(C)C)c32)ccc1OC(C)C (configuration not stated)	2	0	-8	0
COc1ccc2c(c1)CC(c1nc3ccc(-c4ccc(N)nc4)cc3o1)CO2 (configuration not stated)	-1	0	3	0
Cc1cccc(OC(=O)c2nc(S(C)(=O)=O)ncc2Cl)c1C	15	0	56*	0
CN(C)c1ccc(/C=C/CN2CCN(Cc3ccc4c(c3)OCO4)CC2)cc1	68*	-1	-7	0
CC(=O)c1c(C)[nH]c(-c2csc(NC3CCCCC3)n2)c1C	-9	1	-4	-1
CCN(CC)c1nc(NCCc2ccc(O)cc2)nc(Nc2ccc(C(F)(F)F)cc2)n1	14	0	-5	-2
CC1CCCN(C2=NC(=O)/C(=C/c3ccc(F)cc3)S2)C1 (configuration not stated)	6	0	-25	-1
O=C(Oc1ccc([N+](=O)[O-])c2cccnc12)c1ccccc1	82*	-1	57*	0
C/C(=N\NC(=O)c1n[nH]c2c1CCC2)c1ccco1	4	0	52*	0
Cc1nc(C)n(-c2ccc(Nc3nccc(-c4ccccc4-c4ccccc4)n3)cc2)n1	24	0	-7	-1
Cc1ccnc(NC(=S)NC(=O)c2ccc(Cl)cc2)c1	6	0	-56	-1
Cc1ccc(-c2csc(NC(=O)c3cccc(Oc4ccccc4)c3)n2)cc1	19	0	-10	0
CCN(c1ccc(C)c(C)c1)S(=O)(=O)c1ccc2c(c1)oc(=O)n2C	6	0	16	-1
CC(=O)Nc1ccc(Nc2cc(C)nc(Nc3nccc4ccccc34)n2)cc1	4	0	65*	4
CCCCCc1c(O)nc(SCCN2CCOCC2)n(-c2ccccc2)c1=O	17	0	7	-1
CCCCNC(=O)c1ccc2c(=O)n(Cc3ccc(Cl)cc3)c(=S)[nH]c2c1	16	0	5	0
CN(C)c1ccc(/C=C/c2cc[n+](C)c3ccccc23)cc1	50	-1	92*	-2
COC(=O)c1c(NC(=O)C(F)(F)F)sc(Cc2ccccc2)c1C	-7	0	5	1
CCOC(=O)C1CCN(c2c(NC3CCCC3)c(=O)c2=O)CC1	10	1	1	0
O=[N+]([O-])c1ccc(Oc2ccc(S(=O)(=O)Nc3ccc4c(c3)OCCO4)cc2)cc1	-16	0	43*	1
